Assay results from PubChem BioAssay (Tox21).
Values joined by “and” are separate entries in the source; they are usually repeats but may differ in a detail not shown here. Identical values can stand only once. Results filed as inconclusive are left out. Entries that show only a call come without a potency. More than one record can exist for a structure, and the calls need not agree. Active and inactive are the calls of the source. Unless noted, calls follow the shape of the dose curve; as a rule, active = well fitted curve in the direction sought with a large enough effect in the repeat runs; inconclusive = weak or mixed curves; inactive = no such curve, though single readings can be large; an effect the other way counts as inactive or inconclusive.

What was measured:
[1] = qHTS assay to identify small molecule antagonists of the glucocorticoid receptor (GR) signaling pathway - cell viability counter screen (AID 720693); also: nearly all actives have a fitted effect of over 55% in size
[2] = qHTS assay for identifying genotoxic compounds that show differential cytotoxicity against isogenic chicken DT40 cell lines with known DNA damage response pathways - wild type cell line (AID 743012); also: nearly all actives have a fitted effect of over 60% in size; also: potency is read from the fitted curve at half-maximal effect
Method in brief: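 Endpoint: CellTiter-Glo luminescence, 30 min RT. Cells: wild type DT40, 300/well. Exposure: compounds in DMSO, 40 h, 37 C/5% CO2, after ~0.5 h pre-incubation.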

[3] = qHTS assay for identifying genotoxic compounds that show differential cytotoxicity against isogenic chicken DT40 cell lines with known DNA damage response pathways - Rev3 mutant cell line (AID 743014); also: nearly all actives have a fitted effect of over 55% in size; also: potency is read from the fitted curve at half-maximal effect
[4] = qHTS assay for identifying genotoxic compounds that show differential cytotoxicity against isogenic chicken DT40 cell lines with known DNA damage response pathways - Rad54/Ku70 mutant cell line (AID 743015); also: nearly all actives have a fitted effect of over 60% in size; also: potency is read from the fitted curve at half-maximal effect
[5] = qHTS assay to identify small molecule antagonists of the androgen receptor (AR) signaling pathway - cell viability counter screen (AID 743033; also: nearly all actives have a fitted effect of over 45% in size)
[6] = qHTS assay to identify small molecule antagonists of the androgen receptor (AR) signaling pathway using the MDA cell line - cell viability counter screen (AID 743041; also: nearly all actives have a fitted effect of over 45% in size)
Method in brief: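 In this qHTS counter assay, fluorescence intensity after CellTiter-Fluor addition indicated viability of MDA-kb2 AR-luc cells given compounds and R1881 for 16 h at 37C.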

[7] = qHTS assay to identify small molecule antagonists of the thyroid receptor (TR) signaling pathway - cell viability counter screen (AID 743064); also: nearly all actives have a fitted effect of over 50% in size; also: potency is read from the fitted curve at half-maximal effect
Method in brief: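 Same-well viability check: GH3.TRE-Luc cells stimulated with 1 nM T3 alongside test compound for 23.5 h, followed by CellTiter-Fluor fluorescence.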

[8] = test system: thyroid hormone receptor (rat, GH3 cells); test: qHTS assay to identify small molecule agonists of the thyroid receptor (TR) signaling pathway (AID 743066; calls by dose curve)
[9] = biological target: Estrogen receptor (Homo sapiens) (UniProt P03372); test: qHTS assay to identify small molecule antagonists of the estrogen receptor alpha (ER-alpha) signaling pathway (AID 743069; active = well fitted curve in the direction sought with a large enough effect in the signal ratio in the repeat runs, not every such curve was filed as active; the % refers to the signal ratio)
Sequence of Estrogen receptor (Homo sapiens) (P03372 whole entry, looked up): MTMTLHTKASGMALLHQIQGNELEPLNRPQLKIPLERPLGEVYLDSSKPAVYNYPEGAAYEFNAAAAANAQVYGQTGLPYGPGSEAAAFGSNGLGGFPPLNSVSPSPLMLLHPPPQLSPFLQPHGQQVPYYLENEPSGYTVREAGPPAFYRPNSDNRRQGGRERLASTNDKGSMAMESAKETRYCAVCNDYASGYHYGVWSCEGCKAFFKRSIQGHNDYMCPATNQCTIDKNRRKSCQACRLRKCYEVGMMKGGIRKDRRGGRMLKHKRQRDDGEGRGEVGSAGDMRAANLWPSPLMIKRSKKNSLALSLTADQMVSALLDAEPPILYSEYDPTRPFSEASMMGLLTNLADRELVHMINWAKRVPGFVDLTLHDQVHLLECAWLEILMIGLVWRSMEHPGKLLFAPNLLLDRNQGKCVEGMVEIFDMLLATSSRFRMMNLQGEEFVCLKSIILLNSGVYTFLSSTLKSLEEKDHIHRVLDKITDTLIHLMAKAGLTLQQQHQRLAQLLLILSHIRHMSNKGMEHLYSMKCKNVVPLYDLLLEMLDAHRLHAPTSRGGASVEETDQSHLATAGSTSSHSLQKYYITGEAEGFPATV
Method in brief: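 A 17beta-estradiol challenge was applied right after compound transfer to ER-alpha-UAS-bla HEK293 cells previously kept in charcoal-stripped serum. Plates stood 18 hr at 37C and 5% CO2; fluorescence was read following 2 hr FRET substrate loading at room temperature.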

[10] = biological target: Estrogen receptor (Homo sapiens) (UniProt P03372); test: qHTS assay to identify small molecule agonists of the estrogen receptor alpha (ER-alpha) signaling pathway (AID 743075; calls by dose curve;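 also: HEK293 GripTite cells with ER-alpha and UAS-driven beta-lactamase reporter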)
[11] = biological target: Estrogen receptor (Homo sapiens) (UniProt P03372); test: qHTS assay to identify small molecule agonists of the estrogen receptor alpha (ER-alpha) signaling pathway using the BG1 cell line (AID 743079); also: nearly all actives have a fitted effect of over 20% in size
[12] = qHTS assay to identify small molecule antagonists of the estrogen receptor alpha (ER-alpha) signaling pathway using the BG1 cell line (AID 743080; calls by dose curve;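 also: BG1 cells stimulated with 17beta-estradiol alongside compound; series mostly up to about 70 µM; nearly all actives have a fitted effect of over 25% in size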)
Method in brief: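 BG1-Luc-4E2 cells (endogenous full-length ER-alpha, 4xERE luciferase) hormone-starved 5 days in charcoal-stripped FBS, plated 4,000/well for 24 h, then compound plus 17beta-estradiol for 21.5 h at 37 C; ONE-Glo luminescence read.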

[13] = qHTS assay to identify small molecule antagonists of the estrogen receptor alpha (ER-alpha) signaling pathway using the BG1 cell line - cell viability counter screen (AID 743081);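 also: compound given together with 17beta-estradiol as the ER stimulus; series mostly up to about 70 µM; nearly all actives have a fitted effect of over 45% in size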
Aromatase (Homo sapiens) = Aromatase (Homo sapiens) (UniProt P11511); test: qHTS assay to identify aromatase inhibitors (AID 743083); also: series mostly up to about 70 µM; nearly all actives have a fitted effect of over 55% in size
Sequence of Aromatase (Homo sapiens) (P11511 whole entry, looked up): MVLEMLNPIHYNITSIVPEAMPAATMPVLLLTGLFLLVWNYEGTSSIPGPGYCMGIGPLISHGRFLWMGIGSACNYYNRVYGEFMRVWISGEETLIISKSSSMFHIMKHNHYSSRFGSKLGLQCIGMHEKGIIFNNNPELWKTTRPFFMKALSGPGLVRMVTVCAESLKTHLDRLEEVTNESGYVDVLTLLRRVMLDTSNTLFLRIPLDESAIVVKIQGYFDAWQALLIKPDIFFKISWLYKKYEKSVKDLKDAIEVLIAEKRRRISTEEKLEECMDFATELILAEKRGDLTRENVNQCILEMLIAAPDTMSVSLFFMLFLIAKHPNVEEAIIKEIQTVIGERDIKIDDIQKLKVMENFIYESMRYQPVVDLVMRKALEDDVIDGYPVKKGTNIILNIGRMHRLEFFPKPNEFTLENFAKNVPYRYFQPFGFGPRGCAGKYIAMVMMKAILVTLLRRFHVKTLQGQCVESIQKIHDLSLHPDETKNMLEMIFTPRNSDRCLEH

[14] = qHTS assay to identify small molecule antagonists of the estrogen receptor alpha (ER-alpha) signaling pathway - cell viability counter screen (AID 743074; calls by dose curve;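 also: HEK293 cells carrying ER-alpha-UAS-bla reporter stimulated with 17beta-estradiol; nearly all actives have a fitted effect of over 45% in size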)
[15] = qHTS assay to identify small molecule antagonists of the thyroid receptor (TR) signaling pathway (AID 743065); also: nearly all actives have a fitted effect of over 55% in size; also: potency is read from the fitted curve at half-maximal effect
Method in brief: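 GH3.TRE-Luc rat pituitary cells carrying two TR response elements driving luciferase were plated for 4 h, given compound plus 1 nM T3 (final), and incubated 23.5 h at 37 C. ONE-Glo luminescence measured reporter inhibition; CellTiter-Fluor fluorescence tracked cytotoxicity.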

SMILES | outcome [1] | Potency [2] | Potency [3] | Potency [4] | Potency [5] | Potency [6] | Potency [7] | outcome [8] | outcome [9] | Potency [10] | Potency [11] | outcome [12] | Potency [13] | Potency (Aromatase (Homo sapiens)) | outcome [14] | Potency [15]
CCCCCOC(=O)CCCCC | inactive | inactive | inactive | inactive | inactive | inactive | inactive | inactive | inactive | inactive | inactive | inactive | inactive | inactive | – | –
CC/C=C\CC/C=C/CO | inactive | inactive | inactive | inactive | inactive | inactive | – | inactive | – | – | – | – | inactive | inactive | inactive | –
CCCN(CCC)CCc1cccc2c1CC(=O)N2 | inactive | inactive | inactive | inactive | inactive | inactive | inactive | inactive | – | – | – | – | inactive | inactive | inactive | –
O=C(O)CN(CCOCCOCCN(CC(=O)O)CC(=O)O)CC(=O)O | inactive | inactive | inactive | inactive | inactive | inactive | inactive | inactive | – | – | – | – | inactive | inactive | inactive | inactive
Nc1ccc(S(=O)(=O)Nc2ccnn2-c2ccccc2)cc1 | inactive | inactive | inactive | inactive | inactive | inactive | inactive | inactive | inactive | inactive | inactive | inactive | inactive | inactive | inactive | –
COC(=O)c1cc(C(=O)OC)cc(S(=O)(=O)O)c1 | inactive | inactive | inactive | inactive | inactive | inactive | inactive | inactive | – | – | – | – | inactive | inactive | inactive | inactive
COC(=O)c1c(Cl)c(Cl)c(C(=O)OC)c(Cl)c1Cl | inactive | inactive and 48.6 µM (active) | inactive | inactive | inactive | inactive | inactive | inactive | – | inactive | inactive | inactive | inactive | inactive | inactive | –
Cc1c(O)cccc1O | inactive | inactive | inactive | inactive | inactive | inactive | inactive | inactive | – | inactive | inactive | inactive | inactive | inactive | inactive | inactive
CC(C)CNCC(C)C | inactive | inactive | inactive | inactive | inactive | inactive | – | inactive | – | – | – | – | inactive | inactive | inactive | inactive
CN(C)CCCSc1ccccc1NC(=O)/C=C/c1ccccc1 | inactive | 26.6 µM (active) | 13.3 µM (active) | 29.8 µM (active) | inactive | inactive | 26.6 µM (active) | inactive | inactive | inactive | inactive | inactive | – | inactive | – | 23.7 µM (active)
CCCCOCCOCCOCCCC | inactive | inactive | inactive | inactive | inactive | inactive | inactive | inactive | – | – | – | – | inactive | inactive | inactive | inactive
C/C=C(\C)C#N | inactive | inactive | inactive | inactive | inactive | inactive | – | inactive | inactive | inactive | inactive | inactive | inactive | inactive | inactive | –
CC(=O)OCC(=O)[C@@]1(O)CCC2C3CCC4=CC(=O)CC[C@]4(C)C3[C@@H](O)C[C@@]21C (stereo not given in full) | inactive | inactive | inactive | inactive | inactive | inactive | inactive | inactive | – | – | – | – | inactive | inactive | inactive | inactive
C[N+](C)(C)CCCCCC[N+](C)(C)C | inactive | inactive | inactive | inactive | inactive | inactive | inactive | inactive | – | – | – | – | – | inactive | inactive | inactive
Cc1nc2c([nH]1)c(=O)n(C)c(=O)n2Cc1ccco1 | inactive | inactive | inactive | inactive | inactive | inactive | inactive | inactive | inactive | inactive | inactive | – | inactive | inactive | inactive | –
CC(C)=CCCC(C)CC(=O)O (stereo not given) | inactive | inactive | inactive | inactive | inactive | inactive | inactive | inactive | – | – | – | – | inactive | inactive | inactive | –
C[C@H](NC(CCc1ccccc1)C(=O)O)C(=O)N1CCC[C@H]1C(=O)O (stereo not given in full) | inactive | inactive | inactive | inactive | inactive | inactive | – | inactive | inactive | inactive | inactive | inactive | inactive | inactive | – | inactive
NS(=O)(=O)c1ccccc1Cl | inactive | inactive | inactive | inactive | inactive | inactive | inactive | inactive | – | – | – | – | inactive | inactive | inactive | inactive
N[C@@H](C(=O)N[C@@H]1C(=O)N2C(C(=O)O)=C(Cl)CS[C@H]12)c1ccccc1 | inactive | inactive | inactive | inactive | inactive | inactive | – | inactive | inactive | inactive | inactive | inactive | inactive | inactive | inactive | inactive
Nc1c2c(nc3ccccc13)CCCC2O (stereo not given) | inactive | inactive | inactive | inactive | inactive | inactive | – | – | inactive | inactive | inactive | inactive | inactive | – | inactive | –
Nc1cc(=O)[nH]c(N)n1 | inactive | inactive | inactive | inactive | inactive | inactive | inactive | inactive | inactive | inactive | inactive | inactive | inactive | inactive | inactive | –
